The nature of assay [1]: qHTS assay to identify small molecule agonists of the vitamin D receptor (VDR) signaling pathway - cell viability counter screen (AID 743224). Note: series mostly up to about 63 µM; nearly all actives have a fitted effect of over 50% in size. The gist of the method: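 VDR-bla cell line, quantitative HTS format; 16 h compound incubation (37C, 5% CO2); ATP-based CellTiter-Glo luminescence measured in the reporter assay wells.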
The nature of assay [2]: qHTS assay to identify small molecule antagonists of the vitamin D receptor (VDR) signaling pathway - cell viability counter screen (AID 743225). Note: nearly all actives have a fitted effect of over 50% in size. The gist of the method:
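Read-out: CellTiter-Glo luminescence measured 30 min after reagent addition at room temperature. Cells were VDR-bla HEK 293T exposed 16 h at 37C, 5% CO2, to compound with 3 nM final calcitriol agonist.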

Assay [3] is described as follows: qHTS assay to identify small molecule agonists of the NFkB signaling pathway (AID 1159509; active = well fitted curve in the direction sought with a large enough effect in the signal ratio in the repeat runs, not every such curve was filed as active; the % refers to the signal ratio; note: series mostly up to about 61 µM). The gist of the method:
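NFkB-bla ME-180 cells carry a beta-lactamase reporter under an NF-kB response element. They were plated overnight, then exposed to compounds for 5 h at 37 C. Read-out is LiveBLAzer FRET after 1.5 hr at room temperature (405 nm excitation; 460/530 nm emission).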

Assay [4] is described as follows: qHTS assay to identify small molecule agonists of the NFkB signaling pathway - cell viability counter screen (AID 1159515; calls by dose curve; note: series mostly up to about 61 µM; nearly all actives have a fitted effect of over 55% in size). The gist of the method: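 Viability in NFkB-bla ME-180 cells was measured by CellTiter-Glo luminescence, 30 min room temperature, in wells already treated 5 hr with compounds and read for reporter FRET.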
Assay [5] is described as follows: qHTS assay to identify small molecule agonists of the endoplasmic reticulum stress response signaling pathway (AID 1159516; active = well fitted activation curve with a large enough effect in the signal ratio in the repeat runs, not every such curve was filed as active; the % refers to the signal ratio). The gist of the method:
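ER stress element reporter (bla) in HeLa. 1,500 cells/well, overnight attachment; 5 hr compound; 2 hr RT substrate; dual-emission fluorescence.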

A short description of assay [6]: qHTS assay to identify small molecule agonists of the endoplasmic reticulum stress response signaling pathway - cell viability counter screen (AID 1159517; calls by dose curve; note: series mostly up to about 61 µM; nearly all actives have a fitted effect of over 50% in size). The gist of the method: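 HeLa cells carrying an ESRE-driven beta-lactamase reporter receive compound for 5 hr at 37 C. Cell viability is then gauged with CellTiter-Glo by luminescence, 30 min at room temperature.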

The nature of assay [7]: qHTS assay to identify small molecule antagonists of the retinoid-related orphan receptor gamma (ROR-gamma) signaling pathway - cell viability counter screen (AID 1159520). Note: nearly all actives have a fitted effect of over 50% in size. Summed up:
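Cytotoxicity was read from cellular ATP (CellTiter-Glo luminescence) after 16 hr at 37 C with 1 uM doxycycline induction. The inducer was added 2 hr after compound transfer to Tet-on ROR gamma CHO cells.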

Assay [8] in a line: qHTS assay to identify small molecule agonists of the AP-1 signaling pathway - cell viability counter screen (AID 1159525; calls by dose curve; note: nearly all actives have a fitted effect of over 55% in size). Summed up: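 Luminescent ATP readout (Cell Titer Glo, 30 min RT), normalised to DMSO and tetra n-octyl ammonium bromide controls. Cells were ME-180 AP-1-bla in 0.5% dialyzed FBS Opti-MEM, with a 5 h, 37 °C compound exposure.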
Assay [9] can be described thus: qHTS assay to identify small molecule agonists of the AP-1 signaling pathway (AID 1159526; calls by dose curve).
For assay [10], the target named is Retinoic acid receptor RXR-alpha (Homo sapiens) (UniProt P19793). Kind of assay: qHTS assay to identify small molecule agonists of the RXR signaling pathway (AID 1159527; calls by dose curve; note: nearly all actives have a fitted effect of over 35% in size). The gist of the method:
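Read-out: beta-lactamase FRET ratio (405 nm excitation, 460 and 530 nm emission) after 2 hr substrate loading at room temperature. Cells were RXR-alpha-UAS-bla HEK 293T treated with compounds for 16 hr in 2% charcoal-stripped FBS medium.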

Assay [11] can be described thus: qHTS assay to identify small molecule agonists of the RXR signaling pathway - cell viability counter screen (AID 1159529). The gist of the method:
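HEK 293T RXRa-bla cells, 2% CS-FBS; 5 h settle; cpd 16 h 37 C, 5% CO2; CellTiter-Glo 30 min RT, luminescence. Tetraoctyl ammonium bromide as positive control.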

The nature of assay [12]: qHTS assay to identify small molecule antagonists of the retinoid acid receptor (RAR) signaling pathway - cell viability counter screen (AID 1159551). Note: nearly all actives have a fitted effect of over 35% in size. Summed up:
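Following overnight attachment, C3RL4 reporter cells received DMSO-dissolved compounds and then retinol (1 uM final). Six hours later at 37 C, ATP content was measured by CellTiter-Glo luminescence.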

A short description of assay [13]: qHTS assay to identify small molecule antagonists of the retinoic acid receptor (RAR) signaling pathway (AID 1159552; note: nearly all actives have a fitted effect of over 50% in size; note: potency is the fitted concentration of half-maximal effect). Summed up:
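Cells of the C3RL4 line were seeded, incubated overnight, then dosed with compounds in DMSO followed immediately by retinol (1 uM final). Six hours later luciferase detection reagent went in; signal was measured after 30 min at RT.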

Assay [14] is described as follows: qHTS assay to identify small molecule antagonists of the estrogen related receptor (ERR) signaling pathway - cell viability counter screen (AID 1224818). Note: series mostly up to about 46 µM. The gist of the method:
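Here, ERR cells are plated at 2,000 cells per well, allowed 6 h to attach, and treated with compounds in DMSO for 17.5 h at 37 C. CellTiter-Fluor is then added and fluorescence read after 30 min.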

The nature of assay [15]: qHTS assay to identify small molecule antagonists of the estrogen related receptor (ERR) signaling pathway (AID 1224819; note: nearly all actives have a fitted effect of over 50% in size; note: potency is the fitted concentration of half-maximal effect). The gist of the method: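 LOPAC library screened for antagonism as reduced One-Glo luminescence in ERR reporter cells (2,000/well). Compounds were added after 6 h pre-incubation and left 18 h at 37C; reading followed a 30 min room-temperature reagent step.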

Assay [16] is described as follows: qHTS assay to identify small molecule agonists of the estrogen related receptor (ERR) signaling pathway (AID 1224820). The gist of the method:
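ERR reporter cell line (from NTP), 2,000 cells/well, incubated 6 h before compound addition, then 18 h at 37 C. Luminescence measured 30 min after One-Glo reagent at room temperature.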

Assay [17] has as its system estrogen-related receptor alpha (ERRalpha) with PGC-1alpha coactivator, human. Kind of assay: qHTS assay to identify small molecule antagonists of the estrogen related receptor signaling pathway with the pleiotropic PPARgamma coactivator (PGC) (AID 1224821; calls by dose curve; note: nearly all actives have a fitted effect of over 50% in size; note: potency is the fitted concentration of half-maximal effect). The gist of the method:
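PGC/ERR reporter cell line, plated 6 h before compound addition, then exposed 18 h at 37 °C. Luciferase activity read by luminescence 30 min after One-Glo addition; decrease indicates antagonism.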

Assay [18] in a line: qHTS assay to identify small molecule antagonists of the estrogen related receptor signaling pathway with the pleiotropic PPARgamma coactivator (PGC) cell viability counter screen (AID 1224822; note: series mostly up to about 46 µM). The gist of the method: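 qHTS format, DMSO compound stocks pin-transferred onto PGC/ERR cells 6 h after plating; 17.5 h exposure at 37 C, then CellTiter-Fluor fluorescence.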
The target in assay [19] is Nuclear receptor ROR-gamma (Homo sapiens) (UniProt P51449). Kind of assay: qHTS assay to identify small molecule antagonists of the retinoid-related orphan receptor gamma (ROR-gamma) signaling pathway (AID 1159521; note: nearly all actives have a fitted effect of over 50% in size; note: potency is the fitted concentration of half-maximal effect). The gist of the method:
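CHO Tet-on RORγ, RORE-luc reporter. Cpd 2 h pre-incubation, then dox hyclate 1 uM final, 16 h, 37 C/5% CO2. ONE-Glo luminescence; decrease = antagonist.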

Assay [20] can be described thus: qHTS assay to identify small molecule agonists of the retinoic acid receptor (RAR) signaling pathway (AID 1159553). Note: potency is the fitted concentration of half-maximal effect. The gist of the method:
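Cell line C3RL4, RARE luciferase reporter. Treatment: compounds in DMSO, 6 hr, 37 C, 5% CO2, after overnight plating. Detection: luminescence, 30 min RT after reagent.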

Values joined by “and” are separate entries in the source; they are usually repeats but may differ in a detail not shown here. Equal entries are not always repeated. Inconclusive results are not listed. Some structures have more than one record in an assay (separate samples or runs), and their calls can disagree. Active and inactive are the calls of the source. Unless noted, calls come from the whole dose curve; as a rule, active = well fitted curve in the direction sought with a large enough effect in the repeat runs; inconclusive = weak or mixed curves; inactive = no such curve, though single readings can be large; an effect the other way counts as inactive or inconclusive.

Retinoic acid receptor RXR-alpha (Homo sapiens), sequence (P19793 whole entry, looked up): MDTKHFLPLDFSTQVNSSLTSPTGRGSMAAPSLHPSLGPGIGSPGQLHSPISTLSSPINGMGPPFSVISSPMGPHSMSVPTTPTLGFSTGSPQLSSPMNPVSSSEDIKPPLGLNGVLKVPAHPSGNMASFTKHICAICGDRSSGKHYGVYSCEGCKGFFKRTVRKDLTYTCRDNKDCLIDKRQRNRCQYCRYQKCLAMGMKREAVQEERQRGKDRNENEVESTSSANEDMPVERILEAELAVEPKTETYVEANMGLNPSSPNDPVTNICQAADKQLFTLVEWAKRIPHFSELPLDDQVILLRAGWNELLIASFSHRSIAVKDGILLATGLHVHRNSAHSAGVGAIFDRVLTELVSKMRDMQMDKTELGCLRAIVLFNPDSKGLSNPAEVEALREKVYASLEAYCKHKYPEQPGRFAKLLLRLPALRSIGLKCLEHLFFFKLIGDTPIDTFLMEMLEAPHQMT

In the case of `O=C(O)c1cc(-c2ccccc2)nc2ccccc12`, the Potency result in assay [1], in [2], in assay [6], in assay [7], in assay [8] and in assay [9] was “inactive” in each case. The Potency result in assay [10], in assay [11], in assay [12], in assay [13], in [15] and in assay [16] was “inactive” each time. Moreover, in [17], the Potency entry was “inactive”. In addition, the call in assay [3], in assay [4], in assay [5], in assay [14] and in assay [18] was inactive.
Regarding `O=C(Oc1ccccc1)c1ccc(O)cc1`, the Potency entry in assay [1], in assay [2], in assay [6], in assay [19], in assay [8] and in assay [9] was “inactive” in each case. Further, the Potency result in assay [10], in [11], in [12] and in [13] was “inactive” throughout. The result in assay [3], in [4] and in [5] was inactive. In assay [20], the Potency was 19.4 µM (active) and 30.6 µM (active).
For the compound `c1ccc2[nH]cnc2c1`, the Potency result in assay [1], in assay [2], in assay [6], in assay [19], in assay [8] and in [9] was “inactive” throughout. Also, the Potency entry in assay [10], in assay [11], in assay [12], in assay [13] and in assay [20] was “inactive” throughout. For the same compound, the outcome in assay [3], in [4] and in assay [5] was inactive.
In the case of `CN(C)c1cccc(O)c1`, the Potency entry in [1], in [2], in assay [6], in assay [7], in assay [8] and in assay [9] was “inactive” throughout. The Potency entry in assay [10], in assay [11], in assay [12] and in [13] was “inactive” throughout. For the same compound, the call in [3], in [4] and in assay [5] was inactive. In addition, the Potency result in assay [20] was “inactive and 34.4 µM (active)”.
On to `CCCCCCCCCCC=CC1CC(=O)OC1=O` (centres undefined), for which the Potency result in assay [1], in assay [6], in assay [7], in assay [8], in assay [9] and in assay [10] was “inactive” in each case. Further, the Potency entry in [11] and in assay [12] was “inactive” throughout. Moreover, the outcome in assay [3], in [4] and in assay [5] was inactive. For the same compound, the Potency in assay [19] is 54.8 µM (active) and inactive.
As for `CC1=C(CC(=O)O)c2cc(F)ccc2/C1=C\c1ccc(S(C)=O)cc1` (centres undefined), the Potency result in [1], in assay [6], in assay [7], in assay [19], in assay [8] and in assay [9] was “inactive” throughout. The Potency result in assay [11] and in [12] was “inactive” throughout. For the same compound, the result in assay [3], in assay [4], in assay [5], in assay [14] and in assay [18] was inactive.
As for `CC[Si](OC(C)=O)(OC(C)=O)OC(C)=O`, the Potency entry in assay [1], in [2], in assay [6], in assay [7], in [19] and in assay [8] was “inactive” each time. Further, the Potency entry in [9], in assay [10], in assay [11] and in assay [12] was “inactive” in each case. Also, the call in assay [3], in [4] and in assay [5] was inactive.
As for `Nc1c(S(=O)(=O)O)cc(Br)c2c1C(=O)c1ccccc1C2=O`, the Potency result in assay [1], in assay [2], in assay [6], in [7], in assay [19] and in assay [8] was “inactive” each time. Besides, the Potency result in [9], in [11], in assay [12], in assay [13] and in assay [20] was “inactive” in each case. The compound was called inactive in assay [3], in assay [4] and in assay [5].
Take `CC#C[C@]1(O)CC[C@H]2[C@@H]3CCC4=CC(=O)CCC4=C3[C@@H](c3ccc(N(C)C)cc3)C[C@@]21C`: the Potency entry in assay [1], in assay [2], in [6], in assay [7], in [8] and in assay [9] was “inactive” throughout. For the same compound, the Potency result in [11], in assay [12] and in assay [16] was “inactive” each time. For the same compound, the result in assay [3], in assay [4], in assay [5] and in assay [14] was inactive. Moreover, the Potency in [19] is 30.6 µM (active) and 26.6 µM (active); in assay [13] it was 27.3 µM (active) and 26.6 µM (active); in [15] it was 22 µM (active); in [17], 21.1 µM (active).

These data come from PubChem BioAssay (Tox21).
